Screening results deposited in PubChem BioAssay by several laboratories.
Only some compounds are listed: those with a hit (about 2.9% of all), similar ones and a draw of the others.
Hsp70 act: Hsp70 transcriptional activators, primary screen, cell-based, HeLa, Hsp70 promoter luciferase, luminescence, 10 µM; HeLa Hsp70 promoter luciferase reporter; scaled: vehicle 0, proteasome-inhibitor control 100%; activation, % at 10 µM; 200,000 tested, 0.04% active; AID 1203, 2008;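 active means activation above the mean across all tested compounds plus 3 SD, cutoff set per campaign, cut at about 5.5% in these data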;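 further: 100% = MG132 at 30 µM as the positive control and 0% = DMSO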
S1P4 antagonist: S1P4 receptor antagonists, primary screen, cell-based; Sphingosine 1-phosphate receptor 4 (Homo sapiens), O95977; S1P4-expressing cells, antagonist mode, reporter read-out; inhibition, % at 4.98 µM; 220,000 tested, 0.26% active; AID 1510, 2009; in the data active means inhibition above about 29%;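 further: 0% = wells stimulated with agonist and 100% = vehicle wells without agonist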
HSF1 inh: HSF1 inhibitors in luciferase reporter cells, primary screen, cell-based, NIH3T3, luminescence. NIH3T3-HGL HSE-luciferase, MG132-induced, luminescence 8 h; active compounds read low. activity change, negative = inhibition, % at 7.5 µM (by protocol). 300,000 tested, 0.77% active;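 active means more than half of replicate wells show activity change below -50%, luminescence cut by over half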;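 further: luciferase reports HSF-1 transcriptional activity via heat shock element; 0% = median of DMSO wells and -100% = zero luminescence signal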
S1P4 agonist: S1P4 receptor agonists, primary screen, cell-based. 220,000 tested, 0.35% active. Sphingosine 1-phosphate receptor 4 (Homo sapiens), O95977. activation, % at 4.98 µM. S1P4-expressing cell line, agonist reporter assay; in the data active means activation above about 11%;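 further: 0% = DMSO vehicle and 100% = reference agonist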
HSF-1 act: HSF-1 activators, primary screen, NIH3T3-HGL cells, MG132 stress, luminescence, single point; 300,000 tested, 1.7% active; activation, % at 9 µM; NIH3T3-HGL HSF-1 luciferase reporter, 8 h; 100% = twice DMSO control signal; AID 504408, 2011;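 active means mean replicate activation of at least 50% with a set share of replicates each reaching 50%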;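 further: 0% = median of the neutral control wells and 100% = twice that signal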
S1P3 antagonist: S1P3 receptor antagonists, primary screen, cell-based; Sphingosine 1-phosphate receptor 3 (Homo sapiens), Q99500; CHO S1P3 NFAT-BLA reporter, FRET fluorescence, antagonist mode; inhibition, % at 4.98 µM; 170,000 tested, 0.27% active; AID 485, 2006;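 active means inhibition above the plate cutoff, the mean inhibition of test wells on that plate plus 3 SD, cut at about 28% in these data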;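 further: cells challenged with S1P at its EC80 of 0.8 µM; blue over green emission ratio from cleaved BLA substrate after 4 h stimulation; 0% = S1P-stimulated wells and 100% = unstimulated DMSO-only wells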
Target sequence (Q99500 whole entry, looked up): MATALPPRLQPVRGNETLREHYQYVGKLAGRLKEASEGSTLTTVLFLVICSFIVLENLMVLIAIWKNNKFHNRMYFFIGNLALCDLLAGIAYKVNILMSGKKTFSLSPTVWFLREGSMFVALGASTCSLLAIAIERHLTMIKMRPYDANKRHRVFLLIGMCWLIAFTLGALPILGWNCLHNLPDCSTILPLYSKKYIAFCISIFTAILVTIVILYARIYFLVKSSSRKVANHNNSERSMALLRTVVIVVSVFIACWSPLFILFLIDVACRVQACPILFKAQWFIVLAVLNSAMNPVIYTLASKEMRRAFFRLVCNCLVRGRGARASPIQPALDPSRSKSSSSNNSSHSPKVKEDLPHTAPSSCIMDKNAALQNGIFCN
Numbers without * were called inactive; · = no result shown.

SMILES | Hsp70 act | S1P4 antagonist | HSF1 inh | S1P4 agonist | HSF-1 act | S1P3 antagonist
CNC(=O)C1CC(=O)N(c2ccc(OCC(=O)NCc3ccccc3)cc2)C1 (stereo not given) | · | · | 0 | · | 3 | ·
Cc1cccc(C(=O)NCC(=O)N2CC(=O)Nc3ccccc32)c1 | 0 | -18 | -51* | 0 | -63 | -3
O=C(/C=C/c1ccccc1)c1ccc2c(c1)OCCCCO2 | 0 | 2 | 21 | 0 | 34 | ·
Cc1[nH]n(-c2ccccc2)c(=O)c1C(C[N+](=O)[O-])c1ccccc1Cl (stereo not given) | 0 | 5 | 107 | -3 | 146* | ·
Cc1nc2ccccn2c(=O)c1CCN1CCC(C(=O)c2ccc(F)cc2)CC1 | 0 | -1 | 2 | 81* | -11 | -10
CC(=O)c1ccc(N2CCN(c3ccc(C(F)(F)F)cn3)CC2)cc1 | 0 | 4 | -7 | 1 | -3 | 77*
COc1ccc(C2CC(c3ccc(F)cc3)=NN2c2ccccc2)cc1OC (stereo not given) | · | · | 15 | · | 34 | ·
Cn1ncc([N+](=O)[O-])c1C(=O)Nc1ccccc1Cl | · | · | -73* | · | -77 | ·
Cc1sc(NC(=O)c2ccco2)nc1-c1ccccc1 | 2 | -15 | 39 | 1 | 90* | ·
Cc1ccccc1/C=N/Nc1nc2ccccc2[nH]1 | 0 | 15 | 177 | 0 | 229* | 1
Cn1ncc(Cl)c1C(=O)N1CCOCC1 | 0 | -6 | -6 | 1 | 15 | -1
CN1CCN(c2nc(-c3ccc(Br)cc3)nnc2-c2ccccc2)CC1 | 0 | 15 | 8 | -3 | -5 | ·
CS(=O)(=O)N(CC(=O)Nc1ccc(CC#N)cc1)c1ccc(C23CC4CC(CC(C4)C2)C3)cc1 | 0 | -10 | 48 | 1 | 60* | ·
CC(=O)Nc1ccc(S(=O)(=O)NC2(C(F)(F)F)N=C(c3ccccc3)NC2=O)cc1 (stereo not given) | 0 | -15 | -1 | 1 | 0 | ·
O=C1S/C(=C\c2ccc(N3CCOCC3)o2)C(=O)N1c1ccccc1 | 0 | 0 | 5 | -1 | 32 | -17
CCC(CNc1cc(OC)cc2cccnc12)NC1CCCCC1 (stereo not given) | · | -5 | -76* | 2 | -80 | -11
C=CCSc1n[nH]c(-c2ccc(OCCC)cc2)n1 | 0 | -18 | 38 | -2 | 27 | -1
O=C(CSc1cccs1)Nc1ccc(Cl)cc1 | · | -2 | 39 | 3 | 66* | -8
O=C(NC1CC1)c1ccc2c(Cl)c3c(nc2c1)CCCC3 | 0 | -5 | 9 | 0 | 28 | 10
CCn1c(=O)cc(SCC(=O)N2CCN(C)CC2)c2ccccc21 | 0 | 1 | 33 | 0 | 63* | ·
Cc1c(Cl)cccc1NC(=O)c1cc(-c2ccccc2O)n[nH]1 | 0 | 16 | 69 | 0 | 87* | ·
CC1CCN(C(c2ccc(N(C)C)cc2)c2nnnn2Cc2ccccc2)CC1 (stereo not given) | 0 | -4 | 48 | 1 | 66* | -9
Cn1cnc2cc(NCc3ccc(Cl)cc3)ccc21 | · | · | 63 | · | 66* | ·
O=C1c2ccccc2NC(c2ccc(O)cc2)N1/N=C/c1ccc(O)cc1 (stereo not given) | 0 | 1 | 29 | -2 | 70* | 1
O=C(Nc1ccc(F)cc1)C1CCN(S(=O)(=O)c2cccc3nonc23)CC1 | · | · | 1 | · | 15 | ·
O=C(CSc1ccccc1)Nc1nccs1 | 0 | -13 | -2 | 0 | 19 | -2
CN(c1ccc(C(=O)N2CCN(Cc3ccccc3)CC2)cc1)S(=O)(=O)c1ccc(Cl)cc1 | · | · | 11 | · | 1 | ·
CCc1nnc(SCC(=O)Nc2ccc(N3CCOCC3)cc2)o1 | 0 | -5 | -11 | 0 | -1 | ·
CCc1ccc(OCC(=O)Nc2cccc3c2CCCC3)cc1 | 0 | -7 | -5 | 1 | -6 | -6
CCN1C(=O)C(CC(=O)Nc2ccc(OC)cc2)N(Cc2ccc(OC)c(OC)c2)C1=S (stereo not given) | · | 8 | -5 | 2 | 6 | -9
